The campaign covered roughly 5,500 compounds. About 2,000 (36%) were called active. Roughly 18% stayed inconclusive and do not appear here. Cut-off read from the data, not from the text of the source: active = normalized growth mostly below about 0.91 (no sharp cut-off); inconclusive = no clear call, values can overlap the other calls; inactive = mostly above about 0.92. Some of the results follow.
Test: chemical genetic growth profiling, strain panel (AID 1159580);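 note: tested at 20 µM; growth read once vehicle control cultures reached saturation at 30 °C; 1 = growth at the plate median or of vehicle wells; lower values mean less growth of the strain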
Details: S. cerevisiae deletion strains, growth OD
[1] = locus YHR030C, strain SLT2, hits give low values
[2] = locus YHR079C, strain IRE1, hits give low values
[3] = locus YJL095W, strain BCK1, hits give low values
[4] = locus YJR066W, strain TOR1, hits give low values
[5] = locus YLR113W, strain HOG1, hits give low values
[6] = locus YNL183C, strain NPR1, hits give low values
[7] = locus YOR231W, strain MKK1, hits give low values
[8] = locus YPL256C, strain CLN2, hits give low values

Measured: normalized growth

O=S(=O)([O][Al])OC[C@H]1O[C@@](COS(=O)(=O)[O][Al])(O[C@H]2O[C@H](COS(=O)(=O)[O][Al])[C@@H](OS(=O)(=O)[O][Al])[C@H](OS(=O)(=O)[O][Al])[C@H]2OS(=O)(=O)[O][Al])[C@@H](OS(=O)(=O)[O][Al])[C@@H]1OS(=O)(=O)[O][Al]
inactive: [1] 0.977 | [2] 0.981 | [3] 0.986 | [4] 0.958 | [5] 0.984 | [6] 0.924 | [7] 0.98 | [8] 0.985

Nc1cc(C(Cl)=C(Cl)Cl)c(S(N)(=O)=O)cc1S(N)(=O)=O
inactive: locus YAL021C, strain ccr4, hits give low values 0.98 | locus YAL026C, strain drs2, hits give low values 1 | locus YAL030W, strain snc1, hits give low values 1.02 | locus YBL061C, strain skt5, hits give low values 1.01 | locus YBR009C, strain hhf1, hits give low values 0.992 | locus YBR023C, strain chs3, hits give low values 0.999 | locus YBR171W, strain sec66, hits give low values 1.02 | locus YBR231C, strain swc5, hits give low values 1.04 | locus YBR279W, strain paf1, hits give low values 1.01 | locus YCL011C, strain gbp2, hits give low values 0.976 | locus YCL016C, strain dcc1, hits give low values 0.978 | locus YCL061C, strain MRC1, hits give low values 1.04 | locus YCL069W, strain vba3, hits give low values 1.01 | locus YCR088W, strain abp1, hits give low values 1.01 | locus YDL005C, strain med2, hits give low values 1.01 | locus YDL040C, strain nat1, hits give low values 1.01 | locus YDR001C, strain nth1, hits give low values 1.02 | locus YDR069C, strain doa4, hits give low values 1.05 | locus YDR137W, strain rgp1, hits give low values 0.998 | locus YDR159W, strain sac3, hits give low values 0.957 | locus YDR195W, strain ref2 0.998 | locus YDR297W, strain sur2, hits give low values 1.01 | locus YDR334W, strain swr1, hits give low values 1.01 | locus YDR335W, strain msn5, hits give low values 1.01 | locus YDR392W, strain spt3, hits give low values 0.978 | locus YEL003W, strain gim4, hits give low values 1.05 | locus YEL037C, strain rad23, hits give low values 1 | locus YEL061C, strain CIN8 (second series), hits give low values 1 | locus YER015W, strain faa2, hits give low values 1.02 | locus YER016W, strain bim1, hits give low values 1 | locus YER111C, strain swi4, hits give low values 1.01 | locus YER155C, strain BEM2 (second series), hits give low values 1.07 | locus YFR010W, strain ubp6, hits give low values 1.02 | locus YGL167C, strain pmr1, hits give low values 1.02 | locus YGL173C, strain kem1, hits give low values 1.04 | locus YGL227W, strain vid30, hits give low values 1 | locus YGL240W, strain doc1, hits give low values 1.04 | locus YGL253W, strain hxk2, hits give low values 1.01 | locus YHR013C, strain ard1, hits give low values 1.03 | locus YHR027C, strain rpn1, hits give low values 1.02 | [1] 0.977 | [2] 0.967 | locus YHR142W, strain chs7, hits give low values 1.02 | locus YJL092W, strain hpr5, hits give low values 1.02 | locus YJL095W, strain BCK1 (second series), hits give low values 0.997 | [3] 1.01 | locus YJL115W, strain asf1, hits give low values 1 | locus YJL129C, strain trk1, hits give low values 1.02 | locus YJL154C, strain vps35, hits give low values 0.999 | locus YJL164C, strain tpk1, hits give low values 0.995 | locus YJL166W, strain qcr8, hits give low values 1.06 | [4] 0.95 | locus YKL160W, strain elf1, hits give low values 1.02 | locus YKR026C, strain gcn3, hits give low values 1.01 | locus YKR091W, strain srl3, hits give low values 0.992 | locus YLL001W, strain dnm1, hits give low values 1.04 | locus YLL026W, hits give low values 1.02 | locus YLL041C, strain sdh2, hits give low values 1.01 | locus YLR027C, strain aat2, hits give low values 1.02 | [5] 1 | locus YLR221C, strain rsa3, hits give low values 0.981 | locus YLR258W, strain gsy2, hits give low values 0.991 | locus YLR262C, strain YPT6 (second series), hits give low values 1.06 | locus YLR320W, strain mms22, hits give low values 0.993 | locus YLR342W, strain FKS1, hits give low values 1.04 | locus YLR357W, strain rsc2, hits give low values 1.04 | locus YLR370C, strain arc18, hits give low values 1 | locus YLR384C, strain iki3, hits give low values 1.01 | locus YML120C, strain ndi1, hits give low values 1.03 | locus YMR058W, strain fet3, hits give low values 1.02 | locus YMR125W, strain sto1, hits give low values 0.972 | locus YMR129W, hits give low values 0.998 | locus YMR205C, strain PFK2, hits give low values 1.03 | locus YMR231W, strain pep5, hits give low values 1.01 | locus YNL071W, strain lat1, hits give low values 0.991 | [6] 0.962 | locus YNL209W, strain ssb2, hits give low values 0.994 | locus YNL248C, strain rpa49, hits give low values 0.995 | locus YNL322C, strain KRE1 (second series), hits give low values 1.01 | locus YNR049C, strain mso1, hits give low values 1 | locus YOR001W, strain rrp6, hits give low values 1.02 | locus YOR070C, strain gyp1, hits give low values 1 | locus YOR080W, strain dia2, hits give low values 1.02 | locus YOR083W, strain WHI5, hits give low values 1.01 | locus YOR106W, strain vam3, hits give low values 1.04 | [7] 0.986 | locus YOR265W, strain rbl2, hits give low values 1.01 | locus YOR270C, strain vph1, hits give low values 1.05 | locus YOR290C, strain snf2, hits give low values 0.964 | locus YPL051W, strain arl3, hits give low values 1.04 | locus YPL078C, strain atp4, hits give low values 1.06 | locus YPL106C, strain sse1, hits give low values 0.997 | locus YPL240C, strain hsp82, hits give low values 1 | [8] 0.964

From PubChem BioAssay AID1159580 (chemical genetic matrix, 2015)
